# In PubChem BioAssay:
# “And” between values parts separate entries of the source, which are not always exact repeats. Equal entries are not always repeated. The source made the active and inactive calls.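 The calls were made as follows, unless noted: active = mean z-score across replicates of 1.96 or higher in either the MELAS or the Rieske mutant cell line; inactive = the rest.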
# Experiments:
# [1] = P. berghei load reduction in hepatocytes – cell-based, HepG2, luciferase luminescence, HepG2 viability, primary screen (AID 624349; in the data active = parasite load remaining mostly below about 12%, no sharp cut-off; inactive = mostly above about 10%;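 also: 100% = mean of DMSO negative control wells on the same plate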); conditions: P. berghei liver stage in HepG2, luciferase luminescence, concentration not given here; parasite load remaining: stronger effect = lower value; viability: measured here: HepG2 viability without parasites
# [2] = Wnt pathway potentiators raising nuclear beta-catenin – imaging, WNT3A-conditioned medium, mouse C2C12, NPC library, primary screen (AID 1117326; in the data active = nuclear beta-catenin stimulation mostly above about 4.2%, no sharp cut-off; inactive = mostly below about 10%); conditions: stronger effect = higher value
# [3] = stimulators of insulin release from INS-1E, primary screen, cell-based, 5 mM glucose, NPC library (AID 1117329;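 active = compound raises insulin release from rat beta cells at 5 mM glucose, no numeric limit stated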); conditions: rat INS-1E insulin secretion, at 10 µM, stronger effect = higher value
# [4] = growth inhibition of GSK3B-pretreated HCT116 cells – cell-based, CellTiter-Glo, 0.2 to 20 µM (AID 1117336;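 active = compounds lowering colon cancer cell viability after pretreatment blocking the GSK3B kinase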); conditions: HCT116 viability after GSK3B inhibitor, at 20 µM, stronger effect = higher value
# [5] = inhibition of endothelial tube formation, primary screen, imaging, VEGF stimulated, CD31 staining, tube area, NPC library (AID 1117340;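 active = compound that reduces growth-factor-driven endothelial tube area in a mixed cell culture, no cutoff stated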); conditions: VEGF-stimulated ADSC/ECFC co-culture, at 10 µM, stronger effect = higher value
# [6] = GLP1 release stimulators, primary, NCI-H716, NPC library (AID 1117341;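 active = compound raises GLP1 secretion from the human gut endocrine cells, with no numeric limit stated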); conditions: NCI-H716 cells, at 10 µM, stronger effect = higher value
# [7] = HCT116 colon cancer cell growth inhibition, primary screen, CellTiter-Glo luminescence, NPC library (AID 1117342;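 active = compounds that lower survival of HCT116 colon cancer cells in the luminescence readout, no numeric limit stated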); conditions: at 20 µM (top of the series)
# [8] = reduced SW480 viability measured with CellTiter-Glo, NPC library, primary (AID 1117343;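 active = compounds that lower viability of the colon cancer cells in the luminescence readout, with no numeric limit stated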); conditions: CellTiter-Glo luminescence; at 20 µM (top of the series)
# [9] = NPC library primary testing for decreased DLD-1 cell viability via CellTiter-Glo (AID 1117346;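 active = compounds that lower survival of DLD-1 colon cancer cells in the luminescence readout, no cutoff given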); conditions: DLD-1 viability, CellTiter-Glo luminescence; at 20 µM (top of the series)
# [10] = molecular target: 6-phosphogluconate dehydrogenase, decarboxylating (Homo sapiens) (UniProt P52209); assay: inhibition of human phosphogluconate dehydrogenase – biochemical, recombinant enzyme, NADPH absorbance, primary screen (AID 1159550;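 active = at least 20% inhibition of 6-phosphogluconate dehydrogenase activity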); conditions: recombinant 6PGD, NADPH absorbance 341 nm; at 10 µM; stronger effect = higher value
# 6-phosphogluconate dehydrogenase, decarboxylating (Homo sapiens), sequence (P52209 whole entry, looked up): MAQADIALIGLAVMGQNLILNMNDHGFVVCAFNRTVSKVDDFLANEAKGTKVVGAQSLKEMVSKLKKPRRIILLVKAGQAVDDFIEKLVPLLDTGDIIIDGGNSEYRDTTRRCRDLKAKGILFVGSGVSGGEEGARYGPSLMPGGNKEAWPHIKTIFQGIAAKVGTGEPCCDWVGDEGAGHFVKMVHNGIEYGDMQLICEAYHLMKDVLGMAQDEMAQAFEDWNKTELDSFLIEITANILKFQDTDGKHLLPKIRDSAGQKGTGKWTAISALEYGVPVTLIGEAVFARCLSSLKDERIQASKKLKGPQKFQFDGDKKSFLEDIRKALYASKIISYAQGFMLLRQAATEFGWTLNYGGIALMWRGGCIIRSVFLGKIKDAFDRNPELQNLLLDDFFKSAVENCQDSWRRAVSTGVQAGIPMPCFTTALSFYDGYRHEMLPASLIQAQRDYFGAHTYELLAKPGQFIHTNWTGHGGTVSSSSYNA
# [11] = EMT-state selective cytotoxicity in co-culture – imaging, PC-3E GFP, TEM4-18 mCherry, primary screen (AID 1345086;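 active = compounds killing one labelled cell type while sparing the other, by normalised counts and ratio limits, not self-fluorescent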;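 as to all read-outs here: cells exposed to compound for 72 h before imaging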;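 as to red/green cell ratio (normalised): normalised mesenchymal count divided by normalised epithelial count so high means epithelial killing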); conditions: PC-3E GFP / TEM4-18 mCherry co-culture, imaging cell counts, at 1 µM; for red/green cell ratio (normalised): actives lie on both sides
# [12] = test system: Aerobactin synthetase IucA (Klebsiella pneumoniae hvKP1); assay: IucA enzyme inhibition, primary screen, biochemical, Spectrum library (AID 1346200; call rule not given here;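 also: 100% = wells without compound and 0% = wells lacking enzyme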); conditions: malachite green pyrophosphate, A620, at 8 µM, stronger effect = lower value
# [13] = viability loss with induced miR-34 in A549 – imaging, A549 dox-inducible miR-34, nuclei and caspase counts, primary screen (AID 1347080;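 active = compounds whose cell count with miR-34 switched on is under 0.7 times the count with it off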); conditions: A549 miR-34 inducible, Hoechst nuclei count, 48 h
# [14] = MELAS cybrid and Rieske KO viability enhancers – cell-based, MELAS cybrids, Rieske KO mouse fibroblasts, CellTiter-Glo, primary screen (AID 1508586); conditions: low glucose;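 also: z relative to plate mean and SD of compound and empty wells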
# [15] = molecular target: NAD(+) hydrolase SARM1 (Homo sapiens) (UniProt Q6SZW1); assay: blocking NAD cleavage by SARM1 SAM-TIR – cell lysate, NAD-Glo luminescence (AID 1508614;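 active = compound whose remaining NAD level is above about 45 nM, limit read from the data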;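 also: higher remaining NAD means stronger inhibition of SARM1 NADase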); conditions: SAM-TIR HEK293T lysate NADase, at 1 µM, stronger effect = higher value
# NAD(+) hydrolase SARM1 (Homo sapiens), sequence (Q6SZW1 whole entry, looked up, the tested form may be a part): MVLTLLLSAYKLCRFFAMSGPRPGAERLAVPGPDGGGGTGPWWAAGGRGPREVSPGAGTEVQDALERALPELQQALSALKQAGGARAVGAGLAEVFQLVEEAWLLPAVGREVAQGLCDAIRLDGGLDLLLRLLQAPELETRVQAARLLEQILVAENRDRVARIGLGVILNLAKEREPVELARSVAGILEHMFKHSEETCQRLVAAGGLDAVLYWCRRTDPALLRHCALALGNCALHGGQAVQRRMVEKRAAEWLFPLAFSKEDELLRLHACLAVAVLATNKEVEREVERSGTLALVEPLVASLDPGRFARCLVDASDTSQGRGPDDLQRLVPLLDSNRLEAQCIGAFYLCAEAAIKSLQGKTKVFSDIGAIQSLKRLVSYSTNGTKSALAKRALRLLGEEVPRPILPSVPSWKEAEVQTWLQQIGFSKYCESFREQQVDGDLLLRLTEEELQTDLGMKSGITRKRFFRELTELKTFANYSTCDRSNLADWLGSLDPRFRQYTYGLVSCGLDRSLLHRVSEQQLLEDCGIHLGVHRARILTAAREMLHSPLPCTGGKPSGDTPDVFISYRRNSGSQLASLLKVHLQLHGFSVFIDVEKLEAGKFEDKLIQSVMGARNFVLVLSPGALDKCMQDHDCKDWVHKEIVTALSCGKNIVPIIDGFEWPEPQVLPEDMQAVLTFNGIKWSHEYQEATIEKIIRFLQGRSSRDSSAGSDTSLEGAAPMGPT
# [16] = molecular target: Mitogen-activated protein kinase 7 (Homo sapiens) (UniProt Q13164); assay: Gal4-ERK5 driven luciferase induction – cell-based, HTS, primary screen (AID 1508626;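 active = luciferase signal above three times the same-plate solvent-only control wells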;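 also: luciferase driven by Gal4-ERK5 fusion binding five Gal4 sites before minimal TATA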); conditions: HeLa Gal4-ERK5 transactivation, 18 h, at 5 µM, stronger effect = higher value
# Mitogen-activated protein kinase 7 (Homo sapiens), sequence (Q13164 whole entry, looked up, the tested form may be a part): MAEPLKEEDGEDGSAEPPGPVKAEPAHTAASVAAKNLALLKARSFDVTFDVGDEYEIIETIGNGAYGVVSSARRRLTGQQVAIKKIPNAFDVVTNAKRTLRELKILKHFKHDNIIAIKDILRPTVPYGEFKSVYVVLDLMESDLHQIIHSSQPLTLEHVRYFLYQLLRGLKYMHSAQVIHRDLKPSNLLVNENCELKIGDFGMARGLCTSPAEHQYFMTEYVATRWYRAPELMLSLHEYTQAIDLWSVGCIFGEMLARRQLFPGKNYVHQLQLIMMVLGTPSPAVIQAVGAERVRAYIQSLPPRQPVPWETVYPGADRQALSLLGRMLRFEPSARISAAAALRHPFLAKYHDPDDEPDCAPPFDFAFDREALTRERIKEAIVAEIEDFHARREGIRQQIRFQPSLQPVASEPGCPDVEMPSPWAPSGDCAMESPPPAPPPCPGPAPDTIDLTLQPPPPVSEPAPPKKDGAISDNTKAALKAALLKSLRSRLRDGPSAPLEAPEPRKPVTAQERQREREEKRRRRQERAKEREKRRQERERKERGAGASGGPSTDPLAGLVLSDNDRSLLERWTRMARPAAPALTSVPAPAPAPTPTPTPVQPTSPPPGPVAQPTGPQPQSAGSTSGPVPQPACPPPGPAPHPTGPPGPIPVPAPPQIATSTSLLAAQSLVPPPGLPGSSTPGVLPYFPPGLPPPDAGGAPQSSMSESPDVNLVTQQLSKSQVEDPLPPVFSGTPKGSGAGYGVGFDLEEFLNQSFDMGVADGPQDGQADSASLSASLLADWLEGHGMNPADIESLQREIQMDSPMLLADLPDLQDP
# [17] = galactose survival enhancers in mitochondrial complex I cybrids – cell-based, galactose medium, ATP luminescence, primary screen (AID 1645843;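 active = z-score of at least 1.8 in each of two replicates, scored against plate mean and spread of sample wells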;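 also: positive z means more ATP and so rescue of galactose-driven cybrid death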); conditions: complex I mutant cybrid cells, 72 h, stronger effect = higher value
# [18] = yeast 75Q aggregation reduction – 75Q-TubU reporter (AID 1593); conditions: Yeast 75Q polyglutamine aggregation reporter
# [19] = blockers of cytochrome c efflux from mitochondria – biochemical, purified mitochondria (AID 1603); conditions: stronger effect = lower value;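 also: mouse liver mitochondria challenged with calcium chloride; signal normalized to the plate average as 100%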
# [20] = polyglutamine aggregate formation blockers (AID 1604); conditions: polyglutamine-induced protein aggregation inhibition assay; stronger effect = higher value; tested at 2.5 µM
# [21] = measured here: epithelial PC-3E GFP cell survival
# [22] = measured here: mesenchymal TEM4-18 mCherry cell survival
# [23] = measured here: relative caspase fold change +Dox/-Dox
# [24] = measured here: total cells with miR-34 induction, stronger effect = lower value
# [25] = measured here: total cells without miR-34 induction
# [26] = MELAS cybrid survival, CellTiter-Glo 48 h, stronger effect = higher value
# [27] = Rieske KO mouse fibroblast survival, CellTiter-Glo 72 h
smiles,measurement,setting,value
Clc1ccc(CO/N=C(\Cn2ccnc2)c2ccc(Cl)cc2Cl)c(Cl)c1,parasite load remaining,[1],88.3% (inactive) and 30.5% (inactive) and 1.97% (inactive)
same,viability,[1],76.2% and 91.5% and 53%
same,nuclear beta-catenin stimulation,[2]; at 10 µM,27.8% (inactive)
same,nuclear beta-catenin stimulation,"[2]; stimulation, at 2 µM",3.3%
same,insulin secretion stimulation,[3],-0.7% (inactive)
same,viability decrease,[4],101% (active)
same,tube area decrease,[5],109% (active)
same,GLP1 secretion stimulation,[6],25.7% (active)
same,inhibition of viability,[7],101% (active)
same,viability decrease (inhibition),[8],141% (active)
same,viability decrease (inhibition),[9],103% (active)
same,inhibition,[10],-14.7% (inactive)
same,red/green cell ratio (normalised),"[11]; counts scaled to control wells, 1 = unselective",1.02 (inactive)
same,normalised cell number,[11]; [21],1.03
same,normalised cell number,[11]; [22],1.05
same,activity remaining,[12],128% (inactive)
same,fold change,[13]; stronger effect = lower value,0.851 (inactive)
same,fold change,"[13]; stronger effect = lower value, cell number ratio, induced over uninduced",1.12 (inactive)
same,fold change,[13]; [23],1.03 and 1.16
same,cell count,[13]; [24],7740 and 6080
same,cell count,[13]; [25],6900 and 7140
same,z-score,[14]; [26],-0.195 (inactive) and 0.269 (inactive)
same,z-score,[14]; [27],0.707 and 1.28
same,remaining NAD,[15],10 nM (inactive)
same,luciferase signal,[16],52 AU (inactive)
same,z-score,[17],-2.53 (inactive)
OCCOc1ccccc1,nuclear beta-catenin stimulation,[2]; at 10 µM,0.5% (inactive)
same,nuclear beta-catenin stimulation,"[2]; stimulation, at 2 µM",0.3%
same,insulin secretion stimulation,[3],-1.8% (inactive)
same,viability decrease,[4],-10.3% (inactive)
same,tube area decrease,[5],8.6% (inactive)
same,GLP1 secretion stimulation,[6],3.7% (inactive)
same,inhibition of viability,[7],-10.6% (inactive)
same,viability decrease (inhibition),[8],24.2% (inactive)
same,viability decrease (inhibition),[9],-1.2% (inactive)
CN1C(=O)CCS(=O)(=O)C1c1ccc(Cl)cc1 (configuration not stated),score,[18],0.89
same,cytochrome c release ratio,[19],0.72
same,inhibition of aggregation,[20],72.7%
same,parasite load remaining,[1],65% (inactive) and 73.4% (inactive)
same,viability,[1],112% and 75.6%
same,nuclear beta-catenin stimulation,[2]; at 10 µM,0.2% (inactive)
same,nuclear beta-catenin stimulation,"[2]; stimulation, at 2 µM",3.4%
same,insulin secretion stimulation,[3],0.4% (inactive)
same,viability decrease,[4],-22.1% (inactive)
same,tube area decrease,[5],3.9% (inactive)
same,GLP1 secretion stimulation,[6],3.4% (inactive)
same,inhibition of viability,[7],-1.4% (inactive)
same,viability decrease (inhibition),[8],2.8% (inactive)
same,viability decrease (inhibition),[9],-11.9% (inactive)
same,inhibition,[10],-16% (inactive)
same,red/green cell ratio (normalised),[11],1.12 (inactive)
same,normalised cell number,[11]; [21],0.96
same,normalised cell number,[11]; [22],1.07
same,activity remaining,[12],123% (inactive)
same,z-score,[14]; [26],-0.135 (inactive) and 0.131 (inactive)
same,z-score,[14]; [27],0.8 and -0.00931
same,remaining NAD,[15],10 nM (inactive)
same,z-score,[17],0.35 (inactive) and 0.81 (inactive)
NCC(O)c1ccc(O)cc1 (configuration not stated),score,[18],1.11
same,cytochrome c release ratio,[19],0.99
same,inhibition of aggregation,[20],55.6%
same,parasite load remaining,[1],79.5% (inactive) and 84.6% (inactive)
same,viability,[1],96% and 67.9%
same,nuclear beta-catenin stimulation,[2]; at 10 µM,-0.4% (inactive)
same,nuclear beta-catenin stimulation,"[2]; stimulation, at 2 µM",0.8%
same,insulin secretion stimulation,[3],-2.1% (inactive)
same,viability decrease,[4],-4.35% (inactive)
same,tube area decrease,[5],-17.5% (inactive)
same,GLP1 secretion stimulation,[6],1.6% (inactive)
same,inhibition of viability,[7],-5% (inactive)
same,viability decrease (inhibition),[8],18.2% (inactive)
same,viability decrease (inhibition),[9],1.65% (inactive)
same,inhibition,[10],8.94% (inactive)
same,red/green cell ratio (normalised),[11],1 (inactive)
same,normalised cell number,[11]; [21],0.98
same,normalised cell number,[11]; [22],0.97
same,activity remaining,[12],125% (inactive)
same,z-score,[14]; [26],-0.301 (inactive) and 0.485 (inactive)
same,z-score,[14]; [27],-0.195 and -0.00807
same,remaining NAD,[15],10 nM (inactive)
same,luciferase signal,[16],80 AU (inactive)
same,z-score,[17],0.63 (inactive) and -0.045 (inactive)
CCCC(C)(COC(N)=O)COC(=O)NC(C)C (configuration not stated),score,[18],1.44
same,cytochrome c release ratio,[19],0.68
same,inhibition of aggregation,[20],85.8%
same,nuclear beta-catenin stimulation,[2]; at 10 µM,0.1% (inactive)
same,nuclear beta-catenin stimulation,"[2]; stimulation, at 2 µM",-0.6%
same,insulin secretion stimulation,[3],3.4% (inactive)
same,viability decrease,[4],-38.7% (inactive)
same,tube area decrease,[5],14.3% (inactive)
same,GLP1 secretion stimulation,[6],-1.3% (inactive)
same,inhibition of viability,[7],-14.1% (inactive)
same,viability decrease (inhibition),[8],-5.3% (inactive)
same,viability decrease (inhibition),[9],-12.4% (inactive)
same,inhibition,[10],-0.85% (inactive)
same,red/green cell ratio (normalised),[11],1.05 (inactive)
same,normalised cell number,[11]; [21],1.17
same,normalised cell number,[11]; [22],1.23
same,activity remaining,[12],115% (inactive)
same,fold change,[13]; stronger effect = lower value,0.952 (inactive) and 0.896 (inactive) and 0.902 (inactive)
same,fold change,[13]; [23],1.07 and 1.02 and 3.4
same,cell count,[13]; [24],10700 and 9140 and 11300
same,cell count,[13]; [25],11200 and 10200 and 12600
same,z-score,[14]; [26],0.305 (inactive)
same,z-score,[14]; [27],0.223
same,remaining NAD,[15],10 nM (inactive)
same,luciferase signal,[16],40 AU (inactive)
same,z-score,[17],1.27 (inactive)
O=C(CCCN1CCC2(CC1)C(=O)NCN2c1ccccc1)c1ccc(F)cc1,score,[18],1.06
same,cytochrome c release ratio,[19],1.21
same,inhibition of aggregation,[20],87%
same,nuclear beta-catenin stimulation,[2]; at 10 µM,0.4% (inactive)
same,nuclear beta-catenin stimulation,"[2]; stimulation, at 2 µM",5.7%
same,insulin secretion stimulation,[3],1.8% (inactive)
same,viability decrease,[4],51.6% (active)
same,tube area decrease,[5],-3.9% (inactive)
same,GLP1 secretion stimulation,[6],8% (inactive)
same,inhibition of viability,[7],60.5% (active)
same,viability decrease (inhibition),[8],95.2% (active)
same,viability decrease (inhibition),[9],83.7% (active)
same,inhibition,[10],-2.11% (inactive)
same,red/green cell ratio (normalised),[11],1.18 (inactive)
same,normalised cell number,[11]; [21],0.93
same,normalised cell number,[11]; [22],1.1
same,activity remaining,[12],110% (inactive)
same,z-score,[14]; [26],0.0809 (inactive) and 0.865 (inactive)
same,z-score,[14]; [27],-0.502 and 0.666
same,remaining NAD,[15],10 nM (inactive)
same,luciferase signal,[16],60 AU (inactive)
same,z-score,[17],-1.13 (inactive) and 1.23 (inactive) and -1.53 (inactive)
O=C(O)CCCc1ccc(N(CCCl)CCCl)cc1,score,[18],-0.24
same,cytochrome c release ratio,[19],1.24
same,inhibition of aggregation,[20],81.4%
same,nuclear beta-catenin stimulation,[2]; at 10 µM,3.6% (inactive)
same,nuclear beta-catenin stimulation,"[2]; stimulation, at 2 µM",-1.1%
same,insulin secretion stimulation,[3],-0.1% (inactive)
same,viability decrease,[4],49.8% (inactive)
same,tube area decrease,[5],87% (active)
same,GLP1 secretion stimulation,[6],-0.8% (inactive)
same,inhibition of viability,[7],8.83% (inactive)
same,viability decrease (inhibition),[8],3.9% (inactive)
same,viability decrease (inhibition),[9],2.6% (inactive)
same,inhibition,[10],-1.4% (inactive)
same,red/green cell ratio (normalised),[11],0.75 (inactive)
same,normalised cell number,[11]; [21],1.2
same,normalised cell number,[11]; [22],0.9
same,activity remaining,[12],115% (inactive)
same,z-score,[14]; [26],-0.116 (inactive) and 0.451 (inactive)
same,z-score,[14]; [27],-0.284 and -0.412
same,remaining NAD,[15],10 nM (inactive)
same,luciferase signal,[16],144 AU (inactive)
same,z-score,[17],-0.065 (inactive) and 0.565 (inactive)
